Compound activity as filed in PubChem.
The full list was thinned out, with hits kept by preference.
GPR32 ag = qHTS for Agonists of Human Resolvin D1 Receptor DRV1; Probable G-protein coupled receptor 32 (Homo sapiens), O75388; CHO-K1 GPR32 beta-arrestin PathHunter luminescence, 90 min; zero percent set by DMSO-only wells; activation, % at 76.9 µM; actives 2.5% (n = 48,000); AID 1346428, 2018;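 active = activation of at least 60% and not above a set upper limit, about 1 call in 100 departs from these limits; inconclusive = activation of 40% to 60%, or above that upper limit; inactive = activation under 40%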; note: 0% is about no effect
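Luminescent readout of beta-Gal complementation quantifies ligand-induced beta-arrestin association with GPR32 in CHO-K1 cells; 90 min compound incubation at 37 °C, detection 1 h at room temperature.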
UDG counter = Primary qHTS assay for inhibitors of Activation Induced Cytidine Deaminase (AID): UDG Counterscreen signal. Uracil-DNA glycosylase. FRET deamination/UDG coupled assay, UDG read, 4 h. Potency, µM (titrated, usually from 115 µM), inactives show top-dose activity change, negative = inhibition, most hits filed as inhibitors. actives 0.14% (n = 91,000). AID 1347430, 2020; note: potency is the fitted concentration of half-maximal effect; % is set by controls: 0 for no effect and ±100 for the full control effect; nearly all actives have a fitted effect of over 65% in size
AID inhibitor = Primary qHTS assay for inhibitors of Activation Induced Cytidine Deaminase (AID): AID signal; Potency, µM (series often up to 115 µM), usual class: inhibitors; AID 1347428, 2020; AID deamination FRET fluorescence, UDG-coupled, 4 h; actives 0.32% (n = 91,000); note: potency is the fitted concentration of half-maximal effect; % is set by controls: 0 for no effect and ±100 for the full control effect; nearly all actives have a fitted effect of over 25% in size
Target sequence (Q9GZX7 whole entry, looked up): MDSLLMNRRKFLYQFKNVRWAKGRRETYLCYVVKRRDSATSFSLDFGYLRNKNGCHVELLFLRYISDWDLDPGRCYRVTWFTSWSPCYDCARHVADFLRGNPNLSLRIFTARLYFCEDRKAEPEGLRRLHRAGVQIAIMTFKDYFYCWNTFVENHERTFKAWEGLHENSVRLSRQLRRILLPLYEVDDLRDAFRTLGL
Starred values were filed as active, the others as inactive; [ ] = another dose, or the depositor's remark. Unless noted, calls come from the whole dose curve; as a rule, active = well fitted curve in the direction sought with a large enough effect; inconclusive = small, poorly fitted or top-dose-only effect, or another doubt; inactive = no such curve, though single readings can be large; an effect the other way counts as inactive or inconclusive.

What do the screens show for `O=C(CC1C(=O)OCCN1Cc1ccccc1)Nc1cccc(C(F)(F)F)c1` (configuration not stated)?
GPR32 ag: 112*; UDG counter: 0%[57.5 µM]; AID inhibitor: inactive

How did CCn1cc2nc(SCc3ccc(C)cc3)n(CCc3ccccc3)c(=O)c2n1 do in these assays?
GPR32 ag: -6; UDG counter: -23%; AID inhibitor: inconclusive

Results for Cc1cc(Br)ccc1NC(=O)C(Cc1ccccc1)NS(=O)(=O)c1ccc(Br)s1 (configuration not stated) ?
GPR32 ag: 65*; UDG counter: -1%; AID inhibitor: inactive

How did O=C(CSc1cccc2cccnc12)NNC(=O)C(c1ccccc1)c1ccccc1 do in these assays?
UDG counter: -12%; AID inhibitor: inactive

How did Cc1ccc2nc(-c3c[nH]c4ccccc34)c(Nc3ccccc3C)n2c1 do in these assays?
GPR32 ag: -9; UDG counter: 9%; AID inhibitor: inactive

Results for COc1cc(/C=C(/C#N)C(=O)c2c(Cl)cccc2Cl)cc(OC)c1OC ?
UDG counter: 10%; AID inhibitor: inactive

Results for CCCCCN(CCCCC)C(=S)Nc1cccc(Cl)c1 ?
UDG counter: -8%; AID inhibitor: inactive

How did Cc1ccc(-c2c(C)n3c4c(=O)n(C)c(=O)n(C)c4nc3n2CCCO)cc1 do in these assays?
GPR32 ag: 60*; UDG counter: 4%; AID inhibitor: inactive

Results for Nc1cccc(-c2ccn[nH]2)c1 ?
UDG counter: 1%; AID inhibitor: inactive

Results for Cc1nc2ccc(Cl)c([N+](=O)[O-])c2nc1C ?
UDG counter: 4%; AID inhibitor: inactive

Results for Cc1cccc2c(=O)n(CC(=O)Nc3ccc4oc(C(C)(C)C)nc4c3)cnc12 ?
UDG counter: -1%; AID inhibitor: inactive

How did O=c1onc2cnc3ccccc3n12 do in these assays?
GPR32 ag: 68*; UDG counter: 3%; AID inhibitor: inactive

How did COc1ccc(NC(=O)CC(C)S(=O)(=O)c2ccc3c(c2)NC(=O)CO3)cc1OC (configuration not stated) do in these assays?
GPR32 ag: 1; UDG counter: -4%; AID inhibitor: inactive

How did Cc1ccc(C(=O)Nc2ccc(-c3nc4ccc(C)cc4s3)cc2)c(C)c1 do in these assays?
UDG counter: -10%; AID inhibitor: inactive

Results for COc1cccc(-c2cc(C(=O)NCc3ccccc3)no2)c1 ?
GPR32 ag: 34; UDG counter: 84%; AID inhibitor: inactive

Results for Cc1ccc(/C=C/C(=O)Nc2nc(-c3cccs3)ns2)cc1 ?
GPR32 ag: 70*; UDG counter: 4%[57.5 µM]; AID inhibitor: inactive

Results for CC(=O)N/N=C(/C)c1ccc(NC(=O)C2CC2)cc1 ?
UDG counter: 5%; AID inhibitor: inactive

What do the screens show for `Cc1nc2cccnc2n1C1CCN(S(C)(=O)=O)CC1`?
GPR32 ag: 16; UDG counter: 10%; AID inhibitor: inactive

Results for NNCCc1ccccc1 ?
GPR32 ag: inconclusive; UDG counter: 32µM*; AID inhibitor: 45µM*

How did CCN(Cc1cccs1)C(=O)c1cccc(C#N)c1 do in these assays?
UDG counter: -5%; AID inhibitor: inactive

How did CC(NC(=O)c1nccnc1N)c1ccccc1 (configuration not stated) do in these assays?
UDG counter: -1%; AID inhibitor: inactive

Results for O=C(c1ccncc1)N1CCN(CC2CC=CCC2)CC1 (configuration not stated) ?
UDG counter: -1%; AID inhibitor: inactive

What do the screens show for `COC(=O)C1=C(C)NC(COC(N)=O)=C(C(=O)OC(C)C)C1c1cccc(Cl)c1Cl` (configuration not stated)?
GPR32 ag: 86*

Results for CCOc1ccc(Nc2nnc(-n3nc(C)cc3C)c3ccccc23)cc1 ?
GPR32 ag: -3; UDG counter: 79µM*; AID inhibitor: inactive

How did O=C(CN1C(=O)CCSc2ccccc21)Nc1ccc(C(F)(F)F)cc1 do in these assays?
GPR32 ag: 63*; UDG counter: 13%; AID inhibitor: inactive

Results for CC1Cc2cc(S(=O)(=O)NCCC(=O)Nc3cccc(C(F)(F)F)c3)ccc2N1C(=O)C1CC1 (configuration not stated) ?
UDG counter: 1%; AID inhibitor: inactive

How did Cc1ccc(-n2nc(C)c(C(=O)NCCCN3CCN(c4ccc(F)cc4)CC3)c2-n2cccc2)cc1 do in these assays?
GPR32 ag: inconclusive; UDG counter: -13%; AID inhibitor: inconclusive

Results for CC(C)OC(=O)C(C(=O)OC(C)C)=C1SC=CS1 ?
GPR32 ag: 73*
